# Experimental data as given in PubChem BioAssay AID463173 (ICCB-Longwood Screening Facility, Harvard Medical School, 2010).
# Screen size: about 52,000 compounds; about 4,300 (8.3%) were called active. What follows is part of a selection rich in actives, with near analogues and random picks from the rest. Unmarked numbers belong to inactive results. Cut-off read from the data, not from the text of the source: active = survival mostly below about 52% (no sharp cut-off); inactive = mostly above about 56%.
# Test system: DeltatarO mutant
# Assay: S. aureus survival, RN4220 and DeltatarO strains – OD600, teichoic acid synthesis inhibitors, primary screen (AID 463173)
# Conditions: S. aureus RN4220 wild type/DeltatarO growth, OD600, 18 h, hits give low values, screened at 18.75 µg/mL (by protocol)
row,Structure (SMILES),survival
1,Cc1ccc(CNC(=O)C(C(C)C)N2Cc3ccccc3C2=O)cc1 (configuration not stated),73%
2,CCCCc1ccc(C(=O)N/C(=C\c2ccc(C)cc2)C(=O)NC2CCCCC2)cc1,66%
3,C=Cc1ccc(CN2C(=O)N(c3ccc(CC)cc3)S(=O)(=O)c3ccccc32)cc1,6% (active)
4,CCCS(=O)(=O)N1CC(=O)N(c2ccccc2C)C(C)(C(=O)NC2CCCCC2)C1 (configuration not stated),75%
5,CCOC(=O)/C(C#N)=C\c1ccc(Br)s1,93%
6,Cc1cccc(C)c1NC(=O)CCSCCc1ccccn1,86%
7,CC(C)(C)c1ccc(C(=O)N(Cc2ccc(F)cc2)Cc2ccco2)cc1,55%
8,COc1cccc(C(=O)Nc2ccc(-c3nc4ccccc4s3)cc2Cl)c1,72%
9,CCOc1ccc(-n2nc(CO)c(C(=O)NCc3cccc(OC)c3)n2)cc1,41% (active)
10,COc1cccc(-n2cc(C(=O)Nc3cc(C)c(Cl)cc3OC)c3ccccc3c2=O)c1,56%
11,Cc1oc(-c2ccccc2F)nc1CS(=O)CC(=O)NC(C)C (configuration not stated),89%
12,CCOC(=O)c1c(NC(=O)c2cc(-c3ccc(OC)c(OC)c3)on2)sc(C)c1C,42% (active)
13,O=C(COc1ccccc1Cl)Nc1nc(-c2ccc(F)cc2)ns1,55%
14,CCOCCCNC(=O)c1cc2c(=O)[nH]c3ccccc3c2n1C,116%
15,COc1ccc(NC(=O)c2ccco2)cc1NC(=O)c1cc(Cl)ccc1OC,49%
16,Cc1cn2c(=O)cc(COC(=O)c3cccc(NC(=O)C(C)Oc4ccccc4)c3)nc2s1 (configuration not stated),95%
17,CCc1ccc(OCc2nc(-c3ccc(-n4cccc4)cc3)no2)cc1,82%
18,CCc1ccc2ncc(C(=O)c3ccc(C)c(C)c3)c(N3CCC(C(N)=O)CC3)c2c1,86%
19,Cc1ccccc1Nc1sc(C(=O)c2ccccc2)c(N)c1C(=O)NCc1ccc(Cl)cc1,100%
20,COc1ccc(-c2c(C)nn3c(-c4ccccc4)cc(-c4ccccc4)nc23)cc1OC,96%
21,Cc1cc(NC(=O)C2CCCN(S(=O)(=O)c3ccc(Br)s3)C2)ccc1Br (configuration not stated),68%
22,CCc1cc(=O)[nH]c(SCc2nc(-c3ccccc3)no2)n1,95%
23,Nc1ccc(Oc2ccc(C(=O)O)c(C(=O)O)c2)cc1,98%
24,CCOC(=O)C1CCCN(c2ncnc3c2nnn3C)C1 (configuration not stated),117%
25,CC(C)CC(=O)Nc1nnc(S(=O)(=O)N2CCc3ccccc32)s1,74%
26,N#Cc1ccc(C(=O)Nc2ccc(Cl)c(-c3nc4cc(Cl)ccc4o3)c2)c(F)c1,28% (active)

row,Structure (SMILES),survival
1,CCNC(=S)N1CCC(NC(=O)C23CC4CC(CC(C4)C2)C3)CC1,80%
2,COc1ccc(-c2cc(-c3ccc(F)cc3)nc3c2COc2ccc(F)cc2-3)cc1,65%
3,CCOC(=O)c1c(NC(=O)/C=C/c2ccc(C(C)C)cc2)sc2c1CCC2,56%
4,Fc1ccccc1Cn1c(-c2ccccc2)nc2ccccc21,1% (active)
5,CCOc1cc(CNc2ccc(O)cc2)cc(Cl)c1OCc1ccccc1,1% (active)
6,COC(=O)c1cc(-c2cc(OC)c(OC)c(OC)c2)no1,99%
7,COc1ccc(OC)c(CNC(=O)CCc2c(C)nc3c(c2C)c(=O)n(C)c(=O)n3C)c1,89%
8,O=C(CSc1oc(-c2ccccc2)nc1S(=O)(=O)c1ccc(Cl)cc1)Nc1ccc(F)cc1,162%
9,COc1ccc(-n2c(/C=C/c3cccc4ccccc34)nc3ccccc3c2=O)cc1Cl,78%
10,COC(=O)c1ccc(Cl)cc1NC(=O)N1CCCn2nc(C)cc21,94%
11,O=C(c1ccc(F)cc1)n1nc(-c2ccc(Cl)cc2)nc1NCc1ccco1,70%
12,Cc1cccc(C)c1NC(=O)c1ccc2c(c1)nnn2C1CCCC1,-5% (active)
13,Cc1ccc(-c2nc3cccnc3s2)cc1NC(=O)Cc1ccccc1,99%
14,COc1cc(S(=O)(=O)n2ccnc2C(C)C)ccc1Br,55%
15,CCc1ccc(NC(=O)Cn2c(=O)n(CCCCC(=O)NCCc3ccccc3)c(=O)c3ccccc32)cc1,84%
16,CCN1CCN(C(=O)c2ccc3c(c2)N(Cc2ccccc2)C(=O)c2ccccc2S3(=O)=O)CC1,129%
17,COC(=O)COc1ccc(C2C(C(=O)OC)=C(C)NC3=C2C(=O)c2ccccc23)cc1OC (configuration not stated),29% (active)
18,Cc1cc(C)cc(-n2c(C)cc(C(=O)C(=O)Nc3ccccc3F)c2C)c1,99%
19,NC(=O)CN(c1ccccc1)C1SC(=O)NC1=O (configuration not stated),76%
20,O=C(CN1C(=O)C(c2ccc(F)cc2)=NC12CCCCCC2)Nc1ccc(F)c(Cl)c1,40% (active)
21,COCC(=O)Nc1cccc(-c2nc3cccnc3s2)c1,68%
22,COc1ccc(NC(=O)c2ccco2)cc1NC(=O)C(C)C,84%
23,CCc1ccc(S(=O)(=O)Nc2ccc(-c3ccc(N4CCCCCC4)nn3)cc2)cc1,95%
24,Cc1c(Cl)cccc1-n1c(SCC(=O)NCc2ccccc2)nc2n[nH]c(C)c2c1=N,126%
25,Cc1cc(-c2ccccc2)n2ncc(C#N)c2n1,96%
26,CC(=O)c1ccc(NC(=O)Nc2ccc3snnc3c2)cc1,50%
